Experimental data as given in PubChem BioAssay AID1159580 (chemical genetic matrix, 2015).
Screen size: about 5,500 compounds; about 2,000 (36%) were called active. About 18% were inconclusive and are not listed. Cut-off read from the data, not from the text of the source: active = normalized growth mostly below about 0.91 (no sharp cut-off); inconclusive = no clear call, values can overlap the other calls; inactive = mostly above about 0.92. The list shows a part of the results.

Test: chemical genetic growth profiling, strain panel (AID 1159580);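 note: tested at 20 µM; growth read once vehicle control cultures reached saturation at 30 °C; 1 = growth at the plate median or of vehicle wells; lower values mean less growth of the strain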
Conditions: S. cerevisiae deletion strains, growth OD
[1] = locus YDL101C, strain DUN1, active compounds read low
[2] = locus YHR030C, strain SLT2, active compounds read low
[3] = locus YAL013W, strain DEP1, active compounds read low
[4] = locus YBR229C, strain ROT2, active compounds read low
[5] = locus YDL134C, strain PPH21, active compounds read low
[6] = locus YDR150W, strain NUM1, active compounds read low
[7] = locus YEL061C, strain CIN8, active compounds read low
[8] = locus YGR078C, strain PAC10, active compounds read low
[9] = locus YHR087W, strain rtc3, active compounds read low
[10] = locus YJR043C, strain POL32, active compounds read low
[11] = locus YJR075W, strain HOC1, active compounds read low
[12] = locus YLR039C, strain RIC1, active compounds read low
[13] = locus YLR058C, strain SHM2 (second series), active compounds read low
[14] = locus YLR085C, strain ARP6, active compounds read low
[15] = locus YLR262C, strain YPT6, active compounds read low
[16] = locus YML094W, strain GIM5, active compounds read low
[17] = locus YMR219W, strain ESC1, active compounds read low
[18] = locus YMR263W, strain SAP30, active compounds read low
[19] = locus YMR307W, strain GAS1, active compounds read low
[20] = locus YNL128W, strain TEP1, active compounds read low
[21] = locus YNL153C, strain GIM3, active compounds read low
[22] = locus YNL298W, strain CLA4 (second series), active compounds read low
[23] = locus YNL322C, strain KRE1, active compounds read low
[24] = locus YNR030W, strain Alg12, active compounds read low
[25] = locus YPL055C, strain LGE1, active compounds read low
[26] = locus YPL241C, strain CIN2, active compounds read low
[27] = locus YPR135W, strain CTF4, active compounds read low

Measured: normalized growth

O=C(Nc1cccc2ccccc12)c1ccccc1O
inactive: [1] 0.93 | locus YFR019W, strain FAB1, active compounds read low 0.781 | locus YHR205W, strain SCH9, active compounds read low 0.687 | locus YJL128C, strain PBS2, active compounds read low 0.823 | locus YJR066W, strain TOR1 (second series), active compounds read low 0.645 | locus YPR106W, strain ISR1, active compounds read low 0.896 | locus YPR111W, strain DBF20, active compounds read low 0.884
active: locus YAR019C, strain CDC15, active compounds read low 0.848 | locus YBL105C, strain PKC1, active compounds read low 0.862 | locus YBR135W, strain CKS1, active compounds read low 0.85 | locus YBR136W, strain MEC1, active compounds read low 0.834 | locus YBR160W, strain CDC28, active compounds read low 0.872 | locus YDL017W, strain CDC7, active compounds read low 0.866 | locus YDL028C, strain MPS1, active compounds read low 0.816 | locus YDL108W, strain KIN28, active compounds read low 0.827 | locus YDL132W, strain cdc53, active compounds read low 0.834 | locus YDL214C, strain PRR2, active compounds read low 0.563 | locus YDR052C, strain DBF4, active compounds read low 0.83 | locus YDR054C, strain cdc34, active compounds read low 0.842 | locus YDR226W, strain ADK1, active compounds read low 0.856 | locus YDR477W, strain SNF1, active compounds read low 0.563 | locus YER123W, strain YCK3, active compounds read low 0.432 | locus YER133W, strain GLC7, active compounds read low 0.524 | locus YFL009W, strain cdc4, active compounds read low 0.837 | locus YFL029C, strain CAK1, active compounds read low 0.845 | locus YFR003C, strain YPI1, active compounds read low 0.854 | locus YFR028C, strain CDC14, active compounds read low 0.846 | locus YGR040W, strain KSS1, active compounds read low 0.557 | locus YGR052W, strain FMP48, active compounds read low 0.556 | locus YGR092W, strain DBF2, active compounds read low 0.324 | [2] 0.505 | locus YHR079C, strain IRE1, active compounds read low 0.405 | locus YHR082C, strain KSP1, active compounds read low 0.576 | locus YIL147C, strain SLN1, active compounds read low 0.831 | locus YJL095W, strain BCK1, active compounds read low 0.488 | locus YJL157C, strain FAR1, active compounds read low 0.492 | locus YJR016C, strain ILV3, active compounds read low 0.852 | locus YJR066W, strain TOR1, active compounds read low 0.479 | locus YKL048C, strain ELM1, active compounds read low 0.768 | locus YKL067W, strain YNK1, active compounds read low 0.555 | locus YKL101W, strain HSL1, active compounds read low 0.585 | locus YKL193C, strain SDS22, active compounds read low 0.843 | locus YKL203C, strain TOR2, active compounds read low 0.572 | locus YLR113W, strain HOG1, active compounds read low 0.327 | locus YLR133W, strain CKI1, active compounds read low 0.595 | locus YLR403W, strain SFP1, active compounds read low 0.552 | locus YML070W, strain DAK1, active compounds read low 0.519 | locus YMR001C, strain CDC5, active compounds read low 0.838 | locus YMR205C, strain PFK2 (second series), active compounds read low 0.53 | locus YMR277W, strain FCP1, active compounds read low 0.839 | locus YNL006W, strain LST8, active compounds read low 0.858 | locus YNL020C, strain ARK1, active compounds read low 0.529 | locus YNL161W, strain CBK1, active compounds read low 0.864 | locus YNL183C, strain NPR1, active compounds read low 0.443 | locus YNL207W, strain RIO2, active compounds read low 0.834 | locus YNL222W, strain SSU72, active compounds read low 0.847 | locus YNL307C, strain MCK1 (second series), active compounds read low 0.571 | locus YOL078W, strain AVO1, active compounds read low 0.847 | locus YOL136C, strain PFK27, active compounds read low 0.533 | locus YOR061W, strain CKA2, active compounds read low 0.608 | locus YOR119C, strain RIO1, active compounds read low 0.549 | locus YOR231W, strain MKK1, active compounds read low 0.426 | locus YOR329C, strain SCD5, active compounds read low 0.857 | locus YPL031C, strain PHO85, active compounds read low 0.526 | locus YPL153C, strain RAD53, active compounds read low 0.52 | locus YPL204W, strain HRR25, active compounds read low 0.52 | locus YPL209C, strain IPL1, active compounds read low 0.86 | locus YPL256C, strain CLN2, active compounds read low 0.547 | locus YPR025C, strain CCL1, active compounds read low 0.855 | strain NNK1, active compounds read low 0.87 | strain TSCII, active compounds read low 0.833

CC(=O)Nc1ccc(C(F)(F)F)cc1Br
inactive: [3] 1 | [4] 1.01 | [1] 0.979 | [5] 0.98 | [6] 0.862 | [7] 0.967 | [8] 0.993 | [2] 0.896 | [9] 1.05 | [10] 0.932 | [11] 0.99 | [12] 1 | [13] 0.972 | [14] 0.933 | [15] 1 | [16] 0.996 | [17] 0.999 | [18] 0.965 | [19] 1.06 | [20] 0.964 | [21] 0.994 | [22] 0.957 | [23] 0.989 | [24] 0.993 | [25] 1.05 | [26] 1 | [27] 0.897

O=C(Nc1ccccc1)Nc1ccc(C(F)(F)F)cc1Br
inactive: [3] 0.968 | [4] 0.985 | [1] 1.04 | [5] 0.967 | [6] 0.957 | [7] 0.981 | [8] 0.948 | [2] 0.749 | [9] 0.941 | locus YJL187C, strain SWE1, active compounds read low 0.943 | [10] 0.926 | [11] 0.906 | [12] 0.843 | [13] 0.969 | [15] 0.948 | [16] 0.957 | [17] 0.99 | [18] 0.917 | [20] 0.957 | [21] 0.979 | [23] 0.995 | [24] 0.887 | [25] 0.842 | [26] 0.885 | [27] 0.878
active: [14] 0.728 | [19] 0.54 | [22] 0.799 | locus YOL006C, strain TOP1, active compounds read low 0.722

NC(=NCCCC(N)C(=O)O)N[N+](=O)[O-] (stereo not given)
inactive: locus YAL040C, strain CLN3, active compounds read low 0.999 | locus YCL061C, strain MRC1 (second series), active compounds read low 1 | locus YDR363W, strain ESC2, active compounds read low 1.03 | locus YER002W, strain NOP16, active compounds read low 1 | locus YGR229C, strain SMI1, active compounds read low 1.02 | [11] 1.02 | [18] 1 | [19] 1 | [20] 1.02 | locus YNL175C, strain NOP13, active compounds read low 1 | locus YNL197C, strain WHI3, active compounds read low 1.01 | locus YNL224C, strain SQS1, active compounds read low 1.01 | locus YOR083W, strain WHI5 (second series), active compounds read low 1.02
